Measured values: PubChem BioAssay (Tox21)
“And” between values parts separate entries of the source, which are not always exact repeats. Identical values can stand only once. Inconclusive results are not listed. Entries that show only a call come without a potency. The source made the active and inactive calls. Unless noted, calls come from the whole dose curve; as a rule, active = well fitted curve in the direction sought with a large enough effect in the repeat runs; inconclusive = weak or mixed curves; inactive = no such curve, though single readings can be large; an effect the other way counts as inactive or inconclusive.

Key:
[1] = qHTS assay to identify small molecule agonists of the androgen receptor (AR) signaling pathway in the presence of an antagonist - cell viability counter screen (AID 1259379);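 note: MDA-kb2 human breast cancer cells carrying an MMTV luciferase reporter; series mostly up to about 92 µM; nearly all actives have a fitted effect of over 25% in size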
How it was run: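 Cytotoxicity is assessed by CellTiter-Fluor in MDA-kb2 cells carrying an MMTV-driven luciferase reporter. Cells receive 3.0uM nilutamide plus compounds at 15 concentrations and incubate 16 hr at 37C without CO2 before fluorescence reading.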

[2] = qHTS assay to identify small molecule agonists of the estrogen receptor beta (ER-beta) signaling pathway - cell viability counter screen (AID 1259380); note: nearly all actives have a fitted effect of over 30% in size
How it was run: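 Cytotoxicity is measured in parallel with the reporter screen: after 16 hr compound exposure at 37C and a 2 hr LiveBLAzer step, CellTiter-Glo is added to the same ER-beta-UAS-bla HEK293T wells and luminescence read after 30 min.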

[3] = qHTS assay to identify small molecule antagonists of the estrogen receptor beta (ER-beta) signaling pathway - cell viability counter screen (AID 1259382); note: nearly all actives have a fitted effect of over 55% in size; note: potency is the fitted concentration of half-maximal effect
How it was run: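 Cytotoxicity counter screen multiplexed with the beta-lactamase antagonist assay: GripTite HEK293T ER-beta-bla cells were treated 16 hr with test chemicals in the presence of 1nM 17-beta-estradiol, and viability was measured by CellTiter-Glo.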

[4] = qHTS assay to identify small molecule agonists of the estrogen receptor alpha (ER-alpha) signaling pathway in the presence of an antagonist - cell viability counter screen (AID 1259386);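 note: series mostly up to about 92 µM; cells exposed to compounds for 22 h at 37 °C before the viability read; nearly all actives have a fitted effect of over 30% in size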
How it was run: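 Cytotoxicity was measured in parallel with the ERE-luciferase agonist screen, in the same wells. The cells were VM7Luc4E2, which endogenously express ER-alpha, and treatment was with compounds plus 10.0nM ICI-182,780 for 22hr.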

[5] = target: Progesterone receptor (Homo sapiens) (UniProt P06401); test: qHTS assay to identify small molecule agonists of the progesterone receptor (PR) signaling pathway (AID 1346784; calls by dose curve; note: nearly all actives have a fitted effect of over 30% in size)
Chain of Progesterone receptor (Homo sapiens) (P06401 whole entry, looked up): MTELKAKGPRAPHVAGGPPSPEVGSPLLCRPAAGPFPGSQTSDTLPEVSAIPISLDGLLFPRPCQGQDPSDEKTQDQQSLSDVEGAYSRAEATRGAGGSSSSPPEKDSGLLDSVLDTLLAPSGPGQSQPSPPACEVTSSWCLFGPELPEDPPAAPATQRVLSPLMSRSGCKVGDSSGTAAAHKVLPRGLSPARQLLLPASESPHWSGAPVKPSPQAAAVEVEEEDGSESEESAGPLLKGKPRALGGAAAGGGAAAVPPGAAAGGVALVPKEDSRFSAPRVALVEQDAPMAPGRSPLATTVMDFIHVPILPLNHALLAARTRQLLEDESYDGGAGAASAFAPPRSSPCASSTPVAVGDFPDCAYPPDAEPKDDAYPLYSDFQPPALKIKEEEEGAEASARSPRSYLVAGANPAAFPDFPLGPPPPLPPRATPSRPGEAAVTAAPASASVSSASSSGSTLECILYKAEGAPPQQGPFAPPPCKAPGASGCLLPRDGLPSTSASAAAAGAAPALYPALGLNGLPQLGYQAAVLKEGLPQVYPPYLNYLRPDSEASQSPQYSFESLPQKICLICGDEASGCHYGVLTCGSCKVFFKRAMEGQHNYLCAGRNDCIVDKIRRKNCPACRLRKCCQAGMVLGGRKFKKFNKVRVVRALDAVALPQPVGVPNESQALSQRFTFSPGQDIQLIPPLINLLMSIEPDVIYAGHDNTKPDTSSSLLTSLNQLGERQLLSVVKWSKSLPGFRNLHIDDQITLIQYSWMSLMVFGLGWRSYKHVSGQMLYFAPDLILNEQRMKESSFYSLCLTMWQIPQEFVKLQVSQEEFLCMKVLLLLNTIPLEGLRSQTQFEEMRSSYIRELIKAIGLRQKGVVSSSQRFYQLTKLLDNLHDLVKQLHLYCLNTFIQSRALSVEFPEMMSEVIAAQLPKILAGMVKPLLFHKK
How it was run: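 Cells (PR-UAS-bla HEK 293T, GripTite) were plated in assay medium containing 2% charcoal-stripped FBS and incubated 6 hr. Test compounds in DMSO were added for 16 hr at 37C. FRET substrate was then loaded for 2 hr at room temperature before fluorescence reading.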

[6] = qHTS assay to identify small molecule antagonists of the progesterone receptor (PR) signaling pathway - cell viability counter screen (AID 1346798); note: series mostly up to about 92 µM; nearly all actives have a fitted effect of over 50% in size
How it was run: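 Counter screen for cytotoxicity: viability of PR-UAS-bla HEK293T cells was measured with CellTiter-Glo luminescence following 16 hr compound exposure in the presence of R5020.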

[7] = qHTS assay to identify small molecule agonists of the progesterone receptor (PR) signaling pathway - cell viability counter screen (AID 1346799; calls by dose curve; note: nearly all actives have a fitted effect of over 45% in size; note: potency is the fitted concentration of half-maximal effect)
How it was run: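 Cells (PR-UAS-bla HEK293T) are plated at 3,000/well in 2% charcoal-stripped FBS medium, rested 6 hr, dosed and incubated 16 hr at 37C. CellTiter-Glo is then added and luminescence measured after 30 min at room temperature.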

[8] = qHTS assay to identify small molecule antagonists of the TGF-beta/Smad signaling pathway - cell viability counter screen (AID 1346824); note: nearly all actives have a fitted effect of over 50% in size
How it was run: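 Cytotoxicity counter-screen run in the same wells as the beta-lactamase Smad reporter read: CellTiter-Glo luminescence after 30 min at room temperature. HEK 293T SBE-bla cells had 5 hr compound exposure at 37 C with TGF-beta1 (0.25 ng/mL stock).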

[9] = qHTS assay to identify small molecule agonists of the TGF-beta/Smad signaling pathway - cell viability counter screen (AID 1346829); note: top concentration of the series differs between compounds; nearly all actives have a fitted effect of over 45% in size
How it was run: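 Cytotoxicity counter screen: CellTiter-Glo luminescence (30 min, room temperature) measured in the SBE-bla HEK 293T reporter wells after 5 hr compound treatment at 37 C and the 2 hr substrate step.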

[10] = qHTS assay to identify small molecule agonists of the TGF-beta/Smad signaling pathway (AID 1346859; active = well fitted activation curve with a large enough effect in the signal ratio in the repeat runs, not every such curve was filed as active; the % refers to the signal ratio; note: series mostly up to about 77 µM)
How it was run: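 Reporter line: HEK 293T with stably integrated SBE-controlled beta-lactamase. Compound exposure lasts 5 hr at 37 C and 5% CO2; substrate loading follows for 2 hr at room temperature, with emission read at 460 and 530 nm.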

[11] = target: Thyrotropin-releasing hormone receptor (Homo sapiens) (UniProt P34981); test: qHTS assay to identify small molecule antagonists of the thyrotropin-releasing hormone receptor (TRHR) signaling pathway (AID 1346877; active = well fitted inhibition curve with a large enough effect in the repeat runs, not every such curve was filed as active; note: series mostly up to about 51 µM)
Chain of Thyrotropin-releasing hormone receptor (Homo sapiens) (P34981 whole entry, looked up): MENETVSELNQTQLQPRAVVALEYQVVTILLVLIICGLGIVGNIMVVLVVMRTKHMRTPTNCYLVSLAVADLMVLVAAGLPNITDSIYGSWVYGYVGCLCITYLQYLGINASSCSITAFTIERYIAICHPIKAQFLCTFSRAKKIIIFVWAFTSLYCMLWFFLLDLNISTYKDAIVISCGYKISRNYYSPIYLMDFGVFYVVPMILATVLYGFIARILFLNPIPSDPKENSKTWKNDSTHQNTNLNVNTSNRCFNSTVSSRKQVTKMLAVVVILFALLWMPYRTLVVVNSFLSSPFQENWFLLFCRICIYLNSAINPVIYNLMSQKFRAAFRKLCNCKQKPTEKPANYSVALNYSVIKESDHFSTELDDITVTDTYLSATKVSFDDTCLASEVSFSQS
How it was run: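 Antagonism is measured as suppression of the calcium response to 1 nM TRH in TRHR-HEK293 cells that have been dye-loaded for 2 h at 37 °C after overnight plating. Each compound is tested at 15 concentrations in triplicate.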

[12] = target: Thyrotropin-releasing hormone receptor (Homo sapiens) (UniProt P34981); test: qHTS assay to identify small molecule agonists of the thyrotropin-releasing hormone receptor (TRHR) signaling pathway (AID 1346891; calls by dose curve;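 note: HEK293 cells expressing TRHR with calcium dye readout; series mostly up to about 58 µM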)
How it was run: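 Cells: TRHR-Hek293, seeded and incubated 18 h. Dye loading: 2 h at 37 °C. Compound added from DMSO stock by pin tool. Read-out: kinetic calcium fluorescence over 3 min.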

[13] = Human pregnane X receptor (PXR) small molecule agonists, qHTS cell viability counter screen (AID 1346977); note: nearly all actives have a fitted effect of over 50% in size
How it was run: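 Cytotoxicity counter screen run in the same wells as the PXR luciferase assay, using PXR-Luc HepG2 cells in charcoal-stripped serum medium. Viability: CellTiter-Fluor fluorescence after 24hr compound treatment.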

[14] = qHTS assay to identify small molecule agonists or antagonists of the thyroid stimulating hormone receptor (TSHR) signaling pathway - wild type cell line counter screen (AID 1259384; calls by dose curve)
How it was run: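 Counter screen in untransfected Hek293: compounds (15-point titration, triplicate) plus phosphodiesterase inhibitor Ro20-1724 added after 18 h plating; 30 min RT. Intracellular cAMP via competitive d2/cryptate immunoassay, 1 h incubation.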

[15] = target: Thyrotropin receptor (Homo sapiens) (UniProt P16473); test: qHTS assay to identify small molecule antagonists of the thyroid stimulating hormone receptor (TSHR) signaling pathway (AID 1259385; calls by dose curve; note: nearly all actives have a fitted effect of over 20% in size)
Chain of Thyrotropin receptor (Homo sapiens) (P16473 whole entry, looked up): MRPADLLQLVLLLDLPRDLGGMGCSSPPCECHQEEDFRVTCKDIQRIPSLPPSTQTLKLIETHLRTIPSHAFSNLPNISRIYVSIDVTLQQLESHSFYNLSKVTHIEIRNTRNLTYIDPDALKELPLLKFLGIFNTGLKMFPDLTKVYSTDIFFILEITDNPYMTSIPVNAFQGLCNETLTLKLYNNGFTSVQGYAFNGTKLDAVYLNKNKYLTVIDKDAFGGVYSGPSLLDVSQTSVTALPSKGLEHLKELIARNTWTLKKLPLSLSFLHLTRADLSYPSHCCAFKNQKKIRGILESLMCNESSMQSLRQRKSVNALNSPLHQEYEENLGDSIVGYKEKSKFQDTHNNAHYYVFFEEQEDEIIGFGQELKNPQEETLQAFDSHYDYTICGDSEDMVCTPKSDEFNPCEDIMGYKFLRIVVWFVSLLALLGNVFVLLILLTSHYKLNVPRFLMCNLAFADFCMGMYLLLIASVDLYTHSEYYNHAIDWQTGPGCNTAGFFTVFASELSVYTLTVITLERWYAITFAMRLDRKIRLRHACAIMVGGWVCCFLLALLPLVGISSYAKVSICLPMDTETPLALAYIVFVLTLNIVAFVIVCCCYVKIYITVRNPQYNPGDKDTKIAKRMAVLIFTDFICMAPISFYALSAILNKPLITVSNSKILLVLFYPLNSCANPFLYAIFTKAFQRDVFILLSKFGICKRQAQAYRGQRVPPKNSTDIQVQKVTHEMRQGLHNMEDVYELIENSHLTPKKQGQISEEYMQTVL
How it was run: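 Antagonist mode: compound-treated TSHR-expressing HEK293 cells were stimulated with 1.5 ng/mL TSH (final) in presence of Ro20-1724 for 30 min at RT. HTRF cAMP detection after 1 h; each compound tested at 15 concentrations, triplicate.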

[16] = target: Progesterone receptor (Homo sapiens) (UniProt P06401); test: qHTS assay to identify small molecule antagonists of the progesterone receptor (PR) signaling pathway (AID 1346795; active = well fitted inhibition curve with a large enough effect in the signal ratio in the repeat runs, not every such curve was filed as active; the % refers to the signal ratio)
How it was run: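 Antagonist mode: compounds tested against 1 nM (final) promegestone stimulation in HEK293T cells expressing PR-UAS-bla reporter, 16 hr at 37C, 5% CO2; beta-lactamase activity detected via B/G FRET substrate after 2 hr at room temperature.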

| SMILES | Potency [1] | Potency [2] | Potency [3] | Potency [4] | Potency [5] | Potency [6] | Potency [7] | Potency [8] | Potency [9] | outcome [10] | Potency [11] | Potency [12] | Potency [13] | Potency [14] | Potency [15] | Potency [16] |
| --- | --- | --- | --- | --- | --- | --- | --- | --- | --- | --- | --- | --- | --- | --- | --- | --- |
| CC(C)C(=O)c1c(C(C)C)nn2ccccc12 | inactive | inactive | inactive | inactive | inactive | inactive | inactive | inactive | inactive | inactive | inactive | inactive | inactive | – | – | – |
| O | inactive | inactive | inactive | inactive | inactive | inactive | inactive | inactive | inactive | inactive | inactive | inactive | inactive | inactive | inactive | inactive |
| COc1ccc(COC(C)=O)cc1 | inactive | inactive | inactive | inactive | inactive | inactive | inactive | inactive | – | inactive | – | – | inactive | inactive | inactive | inactive |
| O=S(=O)(O)c1ccc2nc(-c3ccccc3)[nH]c2c1 | inactive | – | 32.7 µM (active) | inactive | inactive | – | 32.7 µM (active) and 8.41 µM (active) | – | – | inactive | inactive | inactive | inactive | inactive | inactive | inactive |
